{"source": "PubChem BioAssay (NCATS)", "note": "Results filed as inconclusive are left out. A call without a number means that no potency is given here. Active and inactive are the calls of the source. Calls follow the shape of the dose curve; as a rule, active = well fitted cell-killing curve with a large enough effect; inconclusive = small, poorly fitted or top-dose-only effect; inactive = flat fitted curve, though single readings scatter."}
{"assay": "Cell Viability - LYMP1-003 - Assay at 40 hr (AID 964); also: nearly all actives have a fitted effect of over 60% in size", "settings": "LYMP1-003 lymphoblastoid viability; series mostly up to 92.2 µM", "excerpt": "NIH Chemical Genomics Center [NCGC]\nNIH Molecular Libraries Screening Centers Network [MLSCN]\nNational Institutes of Environmental Health Sciences [NIEHS]\nNational Toxicology Program [NTP]\nWe have developed a 1536-well cell-based assay for quantitative high throughput screening (qHTS) against a number of cell lines to determine in vitro cytotoxicity of small molecules. This particular assay uses a human lymphoblastoid cell line (LYMP1-003) purchased from Coriell Institute for Medical Research.\nNCGC Assay Protocol Summary:\nThe CellTiter-Glo luminescent cell viability assay (Promega) is a homogeneous method to measure the number of viable cells in culture. The end point readout of this assay is based on quantitation of intracellular ATP, an indicator of metabolic activity, using the luciferase reaction. Luciferase catalyzes the oxidation of beetle Luciferin to oxyluciferin and light in the presence of ATP. The luminescent signal is proportional to amount of ATP present.\nUsing the CellTiter-Glo luminescent cell viability assay, the amount of cellular ATP was measured in the lymphoblastoid cell line with complete culture medium following compound treatment for 40 hours. The assay was performed in opaque white Kalypsys 1536-well plates. In the screen, tetraoctylammonium bromide was used as positive control. Library compounds were measured for their ability to cause acute toxicity in the cell line, as reflected by a decrease in intracellular ATP levels, in a concentration-dependent manner. […] AC50 values were determined from concentration-response data modeled with the standard Hill equation.\nqHTS protocol for CellTiter Glo lymphoblastoid cellular assay\n[Step] [Parameter] [Value] [Description]\n1. Reagent; 5 uL; 2500 lymphoblastoid cells/well\n2. Time; 5 hr; 37 C incubation\n4. Controls; 23 nL; Tetraoctylammonium bromide 6.4pM to 92 uM\n5. Time; 40 hr; 37 C incubation\n6. Reagent; 5 uL; CellTiter Glo reagent\n7. Time; 30 min; Room Temperature\n8. Detection; Luminescence; Viewlux plate reader\nKeywords: cell viability, cytotoxicity, lymphoblastoid cell line, luminescence, NTPHTS, NTPHTS_NCGC, NIEHS, DSSTox, MLSMR, MLSCN, NIH Roadmap, qHTS, NCGC"}
{"smiles": "Nc1nc(CC(=O)O)cs1", "Potency": "inactive"}
{"smiles": "O=C(O)c1ccccc1C(=O)O", "Potency": "inactive"}
{"smiles": "Nc1ccccc1[N+](=O)[O-]", "Potency": "inactive"}
{"smiles": "CCCCCCCCC", "Potency": "inactive"}
{"smiles": "OCCO", "Potency": "inactive"}
{"smiles": "OC(CCl)CCl", "Potency": "inactive"}
{"smiles": "O=C(Cl)c1cccc([N+](=O)[O-])c1", "Potency": "inactive"}
{"smiles": "C[C@@H]1O[C@@H](O[C@@H]2[C@@H](O)[C@H](OCCc3ccc(O)c(O)c3)O[C@H](CO[C@@H]3O[C@H](CO)[C@@H](O)[C@H](O)[C@H]3O)[C@H]2OC(=O)/C=C/c2ccc(O)c(O)c2)[C@H](O)[C@H](O)[C@H]1O", "Potency": "inactive"}
{"smiles": "CO[Si](CCCNCCC[Si](OC)(OC)OC)(OC)OC", "Potency": "inactive"}
{"smiles": "CC(=O)c1nccs1", "Potency": "inactive"}
{"smiles": "NC(=S)NNC(N)=S", "Potency": "inactive"}
{"smiles": "CC(C)C(C)C", "Potency": "inactive"}
{"smiles": "Cc1cccc2cccnc12", "Potency": "inactive"}
{"smiles": "C=CCCCCCC", "Potency": "inactive"}
{"smiles": "O=C(Cl)c1ccccc1[N+](=O)[O-]", "Potency": "inactive"}
{"smiles": "CC(C)=CCC/C(C)=C/C=O", "Potency": "inactive"}
{"smiles": "COC(=O)c1ccccc1", "Potency": "inactive"}
{"smiles": "CC1CCCO1", "note": "(stereo not given)", "Potency": "inactive"}
{"smiles": "CC(=O)C1(C)CC2=C(CCCC2(C)C)CC1C", "note": "(stereo not given)", "Potency": "inactive"}
{"smiles": "CCOc1cccc(N)c1", "Potency": "inactive"}
{"smiles": "C=CCn1c(=O)n(CC=C)c(=O)n(CC=C)c1=O", "Potency": "inactive"}
{"smiles": "COc1cccc2sc(N)nc12", "Potency": "inactive"}
{"smiles": "CN(C)CCCCl", "Potency": "inactive"}
{"smiles": "CCCOCC(C)OCC(C)O", "note": "(stereo not given)", "Potency": "inactive"}
{"smiles": "O=c1[nH][nH]c(=O)c2cc([N+](=O)[O-])ccc12", "Potency": "inactive"}
{"smiles": "C=C(C)C(=O)OCCCCCC", "Potency": "inactive"}
{"smiles": "O=C(O)c1ccc(Cl)c(Cl)c1", "Potency": "inactive"}
{"smiles": "NS(=O)(=O)O", "Potency": "inactive"}
{"smiles": "CC(=O)c1cccc([N+](=O)[O-])c1", "Potency": "inactive"}
{"smiles": "Cc1ccccc1C=O", "Potency": "inactive"}
{"smiles": "Nc1cc(Cl)c([N+](=O)[O-])cc1O", "Potency": "inactive"}
{"smiles": "CCCCCO", "Potency": "inactive"}
{"smiles": "CCC(C)=O", "Potency": "inactive"}
{"smiles": "Clc1ccc(Cl)c(Cl)c1Cl", "Potency": "inactive"}
{"smiles": "Clc1cc(Cl)cc(Cl)c1", "Potency": "inactive"}
{"smiles": "C/C=C1\\CC2C=CC1C2", "note": "(stereo not given)", "Potency": "inactive"}
{"smiles": "CCCCCCC(=O)O", "Potency": "inactive"}
{"smiles": "COc1ccc(N)c(C)c1", "Potency": "inactive"}
{"smiles": "Cc1ccc2oc(=O)ccc2c1", "Potency": "inactive"}
{"smiles": "CCCCCCO", "Potency": "inactive"}
